How the values were obtained:
Format in all cases: functional
[1] = molecular target: Solute carrier family 2, facilitated glucose transporter member 1 (Homo sapiens) (UniProt P11166); assay: ST_JUDE_LEISH: Cytotoxicity at 2uM final concentration against transgenic Leishmania Mexicana promastigotes LmGLUT1 that are glucose transport deficient and complemented with the human glucose transporter GLUT1. Activity is measured by DNA content using SYBR green in vitro
[2] = molecular target: Hexose transporter 1 (Plasmodium falciparum) (UniProt O97467); assay: ST_JUDE_LEISH: Cytotoxicity at 2uM final concentration against transgenic Leishmania Mexicana promastigotes LmPfHT that are glucose transport deficient and complemented with the Plasmodium falciparum hexose transporter. Activity is measured by DNA content using SYBR green in vitro
[3] = molecular target: Glucose transporter (Leishmania mexicana) (UniProt O61059); assay: ST_JUDE_LEISH: Cytotoxicity at 2uM final concentration against transgenic Leishmania Mexicana promastigotes LmGT2 that are glucose transport deficient and complemented with the L. Mexicana glucose transporter 2. Activity is measured by DNA content using SYBR green in vitro

Sequence of Solute carrier family 2, facilitated glucose transporter member 1 (Homo sapiens) (P11166 whole entry): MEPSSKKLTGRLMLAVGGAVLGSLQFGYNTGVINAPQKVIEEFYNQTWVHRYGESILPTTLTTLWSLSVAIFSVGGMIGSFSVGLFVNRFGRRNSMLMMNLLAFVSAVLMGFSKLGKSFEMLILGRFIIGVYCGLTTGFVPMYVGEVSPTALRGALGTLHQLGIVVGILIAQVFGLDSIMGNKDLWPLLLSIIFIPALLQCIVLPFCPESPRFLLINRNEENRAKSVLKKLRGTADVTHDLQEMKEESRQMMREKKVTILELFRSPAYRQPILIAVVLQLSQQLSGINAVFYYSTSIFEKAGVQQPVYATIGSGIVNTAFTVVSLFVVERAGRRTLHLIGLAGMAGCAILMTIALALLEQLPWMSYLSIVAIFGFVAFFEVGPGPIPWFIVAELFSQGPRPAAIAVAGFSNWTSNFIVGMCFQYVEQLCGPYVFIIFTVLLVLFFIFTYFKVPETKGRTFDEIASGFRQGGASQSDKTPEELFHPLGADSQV

## O=C(NCCCCN1CCC(c2ccc3c(c2OCCCO)CCCC3)CC1)c1ccc(-c2ccc(C(F)(F)F)cc2)cc1
[1]
  inhibition: 1.13%
[2]
  inhibition: 3.02%
[3]
  inhibition: 2.9%

## CCCCN1C(=N)NC(c2ccccc2)(c2ccccc2)C1=O
[1]
  inhibition: 5.12%
[2]
  inhibition: 3.94%
[3]
  inhibition: 3.58%

## O=c1ccc2ncc(Cl)c3c2n1CC3CN1CCC(NCc2cc3c(cn2)OCCO3)CC1 (stereo unspecified)
[1]
  inhibition: 8.8%
[2]
  inhibition: 14.5%
[3]
  inhibition: 5.05%

## CCc1ccc(-c2nc3cc(NC(=O)c4cc([N+](=O)[O-])cc([N+](=O)[O-])c4)ccc3o2)cc1
[1]
  inhibition: 2.33%
[2]
  inhibition: 1.19%
[3]
  inhibition: 2.3%

## Cc1ccc2c(=O)c3cc(C)ccc3[nH]c2c1
[1]
  inhibition: 3.4%
[2]
  inhibition: 0.93%
[3]
  inhibition: 0.54%

## O=C(/C=C/c1cccc(Cl)c1)NCCCCCN1CCC(c2c[nH]c3ccccc23)CC1
[1]
  inhibition: 3.67%
[2]
  inhibition: 6.67%
[3]
  inhibition: 0.06%

## CCNc1cc(C(=O)N[C@@H](Cc2ccccc2)[C@H](O)CNCc2cccc(-c3cncnc3)c2)cc(N2CCCC2=O)c1
[1]
  inhibition: 3.81%
[2]
  inhibition: 3.48%
[3]
  inhibition: 4.42%

## CC(C)(CNCc1cc(Cl)cc(Cl)c1)c1nc(-c2ccnc(N)n2)c(-c2ccc(Cl)c(O)c2)[nH]1
[1]
  inhibition: -0.09%
[2]
  inhibition: 0.95%
[3]
  inhibition: 2.11%

## CN1CCC(C(=O)Nc2ccc(-c3ccc(-c4nc5ccccc5[nH]4)s3)cc2)CC1
[1]
  inhibition: 0.79%
[2]
  inhibition: -2.31%
[3]
  inhibition: 0.49%

## O=C(Nc1ccc(Cn2nc(Cl)c(N3CCCNCC3)cc2=O)cc1)c1ccc(-c2ccccc2)cc1
[1]
  inhibition: 7.36%
[2]
  inhibition: 5.68%
[3]
  inhibition: 4.52%

## Cc1ccc(CCOCCCCCNCC(O)c2cc(Cl)c(N)c(Cl)c2)cc1 (stereo unspecified)
[1]
  inhibition: 1.04%
[2]
  inhibition: -1.13%
[3]
  inhibition: 0.95%

## O=S(=O)(NCCN1CCCC1)c1ccc(-c2cccc(CNC3Cc4ccccc4C3)c2)s1
[1]
  inhibition: 13.9%
[2]
  inhibition: 13.6%
[3]
  inhibition: 5.84%

Source: ChEMBL document CHEMBL3433997, “St. Jude Leishmania screening dataset” (2016)
